Source: PubChem
NADH enzymes – inhibition of NAD/NADH coupling enzymes, library profiling | coupled PK/LDH NADH assays, four targets | IC50, µM (top dose mostly 10 µM) | 65,000 tested, 0.02% active | AID 774;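 active means single-dose screening hits from any of four coupled enzyme assays that gave an IC50 when retested across doses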;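 further: the DPM-DC format reads NADH fluorescence rather than 340 nm absorbance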
Fluor 339 460 – intrinsic fluorescence of library compounds, ex339/em460 – biochemical, MLSMR library, data from DPM-DC assay, artefact control, profiling panel; fluorescence fold increase at 10 µM; 65,000 tested, 5.5% active; compound autofluorescence, ex339/em460 nm, NADH buffer; hits give high values; 1 = no-compound wells, NADH background;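 active means at 10 µM, mean starting fluorescence two-fold or more over control wells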;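 further: signal is the first read of a kinetic run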
Spn PMK inh – S. pneumoniae PMK inhibition; purified PMK, PK/LDH-coupled NADH absorbance 340 nm; inhibition, % at 10 µM; 65,000 tested, 0.49% active; AID 539;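 active means top-ranked compounds by inhibition in the single 10 µM screen, taking a fixed number of the strongest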
Spn DPM-DC inh – inhibitors of Streptococcus pneumoniae diphosphomevalonate decarboxylase. purified DPM-DC, PK/LDH coupled NADH fluorescence. calls only at 10 µM. 65,000 tested, 0.49% active;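 active means the 320 compounds with the highest percent inhibition in the single-dose primary screen, excluding strongly autofluorescent ones, cut at about 32% in these data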;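 further: kinetic rate of NADH fluorescence loss reporting ADP formed by the decarboxylase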
Abs 340nm – compound absorbs light at 340 nm; compound absorbance at 340 nm, fold over control; fold change at 10 µM; 65,000 tested, under 10 active; AID 708;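 active means at 10 µM dose, initial 340 nm absorbance at least 2 fold that of control wells; inactive means change under 2 fold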;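 further: initial absorbance extrapolated from kinetic A340 decline of NADH oxidation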
MK inhibit – S. pneumoniae mevalonate kinase inhibition; 65,000 tested, 0.48% active; purified MK, PK/LDH-coupled NADH absorbance 340 nm; inhibition, % at 10 µM;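 active means ranked among the strongest by inhibition in the single 10 µM screen, a fixed top-ranked set picked for dose follow-up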
Hits are given with their value. Only some compounds are listed: those with a hit (about 6.8% of all), similar ones and a draw of the others.

For C=C(C)COc1ccc2c3c(c(=O)oc2c1OCC(=C)C)CCC3 the results were NADH enzymes inactive, Fluor 339 460 2.1, Spn PMK inh inactive, Spn DPM-DC inh inactive, Abs 340nm inactive and MK inhibit inactive.
Cc1ccc(-c2cn3cccnc3n2)cc1NC(=O)c1ccc(Br)o1 was read as NADH enzymes inactive, Fluor 339 460 3.47, Spn PMK inh inactive, Abs 340nm inactive and MK inhibit inactive.
O=C(NCc1ccc2c(c1)OCO2)c1cc2ncc(Br)cn2n1 was read as NADH enzymes inactive, Fluor 339 460 inactive, Spn PMK inh inactive, Spn DPM-DC inh inactive, Abs 340nm inactive and MK inhibit inactive.
COC(=O)Nc1nnc(-c2ccncc2)s1 was read as NADH enzymes inactive, Fluor 339 460 3.7, Spn PMK inh inactive, Abs 340nm inactive and MK inhibit inactive.
For CC(=O)NCC1=C(NC(C)=O)C2CC1C(C)(C)C2C (centres undefined) the results were NADH enzymes inactive, Fluor 339 460 inactive, Spn PMK inh inactive, Spn DPM-DC inh inactive, Abs 340nm inactive and MK inhibit inactive.
`O=C(CCCn1c(=S)[nH]c2ccc(Br)cc2c1=O)N1CCN(c2ccccn2)CC1` gave NADH enzymes inactive, Fluor 339 460 inactive, Spn PMK inh inactive, Spn DPM-DC inh inactive, Abs 340nm inactive and MK inhibit inactive.
For CCOC(=O)C1=C(C)NC(C)=C(C(=O)OCC)C1c1cc2ccc(C)cc2[nH]c1=O the results were NADH enzymes inactive, Fluor 339 460 2.18, Spn PMK inh inactive, Spn DPM-DC inh active, Abs 340nm inactive and MK inhibit inactive.
Screening CC1(C)Cc2c(c(N3CCOCC3)nc3sc(C(=O)N4CCCCC4)c(N)c23)CO1 returned NADH enzymes inactive, Fluor 339 460 2.1, Spn PMK inh inactive, Abs 340nm inactive and MK inhibit inactive.
CCOC(=O)N1CCN(C(=O)c2ccc3nc4ccc(Cl)cc4c(=O)n3c2)CC1 was read as NADH enzymes inactive, Fluor 339 460 4.9, Spn PMK inh inactive, Abs 340nm inactive and MK inhibit inactive.
Screening COc1nc(-c2ccccc2)ccc1-c1noc(COc2ccccc2)n1 returned NADH enzymes inactive, Fluor 339 460 2.1, Spn PMK inh inactive, Abs 340nm inactive and MK inhibit inactive.
`CC(=O)Oc1cc2oc(=O)cc(C)c2cc1OC(C)=O` gave NADH enzymes inactive, Fluor 339 460 2.2, Spn PMK inh inactive, Abs 340nm inactive and MK inhibit inactive.
`Cc1cc(NCCN2CCOCC2)n2c(nc3ccccc32)c1C#N` gave NADH enzymes inactive, Fluor 339 460 3.7, Spn PMK inh inactive, Abs 340nm inactive and MK inhibit inactive.
Screening O=C(Nc1ccc2oc(-c3cccnc3)nc2c1)c1cccnc1 returned NADH enzymes inactive, Fluor 339 460 inactive, Spn PMK inh inactive, Spn DPM-DC inh inactive, Abs 340nm inactive and MK inhibit inactive.
`COc1ccc2[nH]c(=O)c(CN(CC3CCCO3)C(=O)Nc3ccc(F)cc3)cc2c1` (centres undefined) gave NADH enzymes inactive, Fluor 339 460 2.3, Spn PMK inh inactive, Spn DPM-DC inh inactive, Abs 340nm inactive and MK inhibit inactive.
`COc1ccc(S(=O)(=O)NCCCN2CCOCC2)c2ccccc12` gave NADH enzymes inactive, Fluor 339 460 inactive, Spn PMK inh inactive, Spn DPM-DC inh inactive, Abs 340nm inactive and MK inhibit inactive.
Screening Cc1cc(NCCCN2CCOCC2)n2c(nc3ccccc32)c1C#N returned NADH enzymes inactive, Fluor 339 460 5, Spn PMK inh inactive, Abs 340nm inactive and MK inhibit inactive.
CCC(C)(C)n1nnnc1C(c1cccnc1)N1CCCc2ccccc21 (centres undefined) was read as NADH enzymes inactive, Fluor 339 460 inactive, Spn PMK inh 28, Spn DPM-DC inh inactive, Abs 340nm inactive and MK inhibit inactive.
`CC(C)Cc1nc(N2CCN(C(=O)Cc3ccccc3)CC2)c(C#N)c2c1COC(C)(C)C2` gave NADH enzymes inactive, Fluor 339 460 inactive, Spn PMK inh inactive, Spn DPM-DC inh inactive, Abs 340nm inactive and MK inhibit inactive.
`CCCOc1ccc2oc(=O)c3c(c2c1)CCCN3C(=O)CN1CCN(c2ncccn2)CC1` gave NADH enzymes inactive, Fluor 339 460 inactive, Spn PMK inh inactive, Spn DPM-DC inh inactive, Abs 340nm inactive and MK inhibit inactive.
For COc1ccc2nc3oc(C(=O)NCc4cccs4)cc3cc2c1 the results were NADH enzymes inactive, Fluor 339 460 3.9, Spn PMK inh inactive, Spn DPM-DC inh active, Abs 340nm inactive and MK inhibit inactive.
For CCOC(=O)c1c(NC(=O)c2ccc(Br)o2)sc(C)c1CC the results were NADH enzymes inactive, Fluor 339 460 2.1, Spn PMK inh inactive, Abs 340nm inactive and MK inhibit inactive.
For O=c1[nH]c(-c2ccc(Cl)cc2)nc2c1cnn2-c1ccccc1 the results were NADH enzymes inactive, Fluor 339 460 2.3, Spn PMK inh inactive, Spn DPM-DC inh inactive, Abs 340nm inactive and MK inhibit inactive.
For CCOC(=O)c1ccc(NC(=O)c2ccc3c(c2)OCO3)cc1 the results were NADH enzymes inactive, Fluor 339 460 inactive, Spn PMK inh inactive, Spn DPM-DC inh inactive, Abs 340nm inactive and MK inhibit inactive.
N#CCSC1=Nc2ccccc2C2=NC(CCC(=O)N3CCN(c4ccccc4)CC3)C(=O)N12 (centres undefined) was read as NADH enzymes inactive, Fluor 339 460 inactive, Spn PMK inh inactive, Spn DPM-DC inh inactive, Abs 340nm inactive and MK inhibit inactive.
Screening Cc1cc(C(c2nnnn2Cc2ccccc2)N2CCOCC2)c(C)n1-c1ccc2c(c1)OCO2 (centres undefined) returned NADH enzymes inactive, Fluor 339 460 inactive, Spn PMK inh inactive, Spn DPM-DC inh inactive, Abs 340nm inactive and MK inhibit inactive.
OCCn1c(SC2CCCCC2)nc2ccccc21 was read as NADH enzymes inactive, Fluor 339 460 inactive, Spn PMK inh inactive, Spn DPM-DC inh inactive, Abs 340nm inactive and MK inhibit inactive.
For CCOC(=O)C1=C(NC(=O)c2ccc(Br)o2)Nc2ccccc2N=C1 the results were NADH enzymes inactive, Fluor 339 460 inactive, Spn PMK inh 36, Spn DPM-DC inh inactive, Abs 340nm inactive and MK inhibit inactive.
`CN(C)CCNc1nc(-c2ccco2)c2c(c1C#N)CC(C)(C)OC2` gave NADH enzymes inactive, Fluor 339 460 2.2, Spn PMK inh inactive, Abs 340nm inactive and MK inhibit inactive.
`CNC(=O)c1[nH]cnc1C(=O)Nc1cccc(OC)c1` gave NADH enzymes inactive, Fluor 339 460 inactive, Spn PMK inh inactive, Spn DPM-DC inh inactive, Abs 340nm inactive and MK inhibit inactive.
Screening CCOC(=O)c1c(C(F)(F)C(F)(F)C(F)(F)C(F)(F)F)n[nH]c1C returned NADH enzymes inactive, Fluor 339 460 inactive, Spn PMK inh inactive, Spn DPM-DC inh inactive, Abs 340nm inactive and MK inhibit inactive.
